Inconclusive results are not listed. Activity calls are given as the source filed them.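 The calls were made as follows, unless noted: active = growth inhibition above 25% in both replicates, a cutoff set 3 SD above the mean; inconclusive = above 25% in only one replicate; inactive = the rest.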
Columns and labels:
[1] = SK-BR-3 cell growth inhibitors, pilot screen, 24 h, human (AID 572;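 active = viability at or below 10% of carrier control in both of two separate runs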;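 also: compound exposure lasted between 18 and 24 h rather than exactly 24 h; 100% = carrier-treated control wells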); conditions: SK-BR-3 viability, CellTiter-Glo luminescence, at 10 µM, stronger effect = lower value
[2] = HUVEC growth inhibition – cell-based, human, primary screen (AID 575;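 active = viability at or below 30% in both replicate assays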;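 also: 100% = median of untreated cell wells with 0.1% DMSO on each plate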); conditions: HUVEC proliferation, CellTiter-Glo luminescence, 72 h; at 10 µM; stronger effect = lower value
[3] = growth inhibitors of H69AR lung tumor, primary screen, human, duplicate replicates (AID 580;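 active = viability at or under a set limit in both replicates, limit being median viability minus 3 SD, cut at about 48% in these data, passing the limit was not always enough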;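 also: 100% = mean luminescence of untreated wells and 0% = no signal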); conditions: H69AR lung tumor cells viability, ATP luminescence, 72 h; at 10 µM; stronger effect = lower value
[4] = reversal of MRP1-mediated doxorubicin resistance, pilot screen, H69AR cells, doxorubicin co-treatment (AID 601;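 active = viability loss from added drug above about 55%, and viability with drug at most 40%, in both replicates, limit read from the data, passing the limit was not always enough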); conditions: CellTiter-Glo, 72 h, at 10 µM; for differential viability (reversal): stronger effect = higher value
[5] = 384-well plate pilot, post-Golgi transport modulator project, inhibition of yeast transport mutant growth (AID 636; in the data active = inhibition above about 31%); conditions: absorbance 615 nm, about 18 h, stronger effect = higher value
[6] = growth suppression of yeast trafficking mutant, preliminary HTS, modulators of trafficking downstream of Golgi apparatus project, 1536-format plate, OD 615 nm (AID 637; in the data active = inhibition above about 30%); conditions: yeast transport mutant growth, absorbance 615 nm, 18 h; stronger effect = higher value
[7] = OD615 S. cerevisiae growth inhibition, permissive medium, pilot counter-assay, permissive growth control for S. cerevisiae lifespan shortening project (AID 705); conditions: OD615, 24 h, at 10 µM, stronger effect = higher value
[8] = Restrictive medium S. cerevisiae growth inhibition, OD615, pilot screen of yeast lifespan reduction project, restrictive growth control (AID 706;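 active = growth inhibition above a set limit, 3 SD over mean compound inhibition, in both replicates, cut at about 43% in these data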;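 also: modified DeaD lifespan yeast strain shifted to restrictive glucose medium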); conditions: OD615, 48 h, at 10 µM, stronger effect = higher value
[9] = viability gain of MRP-1-high H69AR cells under doxorubicin, pilot screen, MRP-1 activator project, CellTiter-Glo, duplicate (AID 807;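 active = viability increase at or above a cutoff of the median across tested compounds plus 3 SD, cut at about 8.5% in these data, passing the limit was not always enough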;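 also: compound pretreatment 18-22 h then 72 h combined with doxorubicin; 0% = doxorubicin alone and 100% = vehicle without doxorubicin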); conditions: H69AR viability with doxorubicin, CellTiter-Glo luminescence; at 10 µM; stronger effect = higher value
[10] = growth suppression of beta-catenin knockout HCT116, pilot screen, human colon tumor cells (AID 823;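 active = cell viability at or below a set limit in both duplicate runs, the limit being the all-compound median minus 4 SD, cut at about 23% in these data, passing the limit was not always enough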;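 also: 0% = wells killed by 20 µM Hyamine and 100% = untreated DMSO cell wells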); conditions: CellTiter-Glo, 60 h, at 10 µM, stronger effect = lower value
[11] = growth suppression of PTEN-deleted HCT116, pilot screen, cell-based, HCT116 clonal line, CellTiter-Glo (AID 824;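 active = viability at or below 27.92% in each of two runs, the all-compound median minus 4 SD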;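 also: 0% = 20 µM Hyamine control and 100% = vehicle cell control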); conditions: 60 h, at 10 µM, stronger effect = lower value
[12] = inhibitors of the yeast RAM network, pilot screen, dse1pr::URA3 reporter, 5-FOA selection (AID 869;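 active = inhibition over a set limit, the all-compound mean plus 3 SD, in both replicate runs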;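 also: 0% = DMSO wells with no growth and 100% = 10 µM 1-NA-PP1 with full growth; RAM network block rescues cells from 5-FOA so hits raise OD615 growth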); conditions: S. cerevisiae dse1pr::URA3 5-FOA growth, OD615, 2 d; at 10 µM; stronger effect = higher value; strain carries analog-sensitive mutant Cbk1 kinase
[13] = RAM signaling pathway blockade in yeast – S. cerevisiae, Pdr1DBD-CYC8 efflux-inhibited sensitized strain, primary screen (AID 1298;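 active = RAM network inhibition above 8.4% in each of two replicates, 3 SD over the compound average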;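 also: 0% = DMSO untreated cells without growth and 100% = 10 µM 1-NA-PP1 full growth; higher means more yeast growth rescued from 5-FOA killing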); conditions: S. cerevisiae cbk1-as DSE1-URA3 strain, 5-FOA growth OD615, 2 d; at 50 µM; stronger effect = higher value
[14] = reducers of endogenous Her2 protein level, primary screen, SKBR3 breast tumor cells, AlphaScreen, ATP viability (AID 461;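 active = Her2 level under about 52% in both replicate screens, with viability over 70% of control, limit read from the data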;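 as to Her2 level: lower value means less Her2 protein in the cells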;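 as to viability: percent of carrier control wells set as 100% viability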); conditions: 18-24 h, measured here: SKBR3 viability, ATP luminescence, at 10 µM
[15] = molecular target: Receptor tyrosine-protein kinase erbB-2 (Homo sapiens) (UniProt P04626); assay: as above; conditions: 18-24 h, at 10 µM, stronger effect = lower value
[16] = H69AR cells + 2 uM doxorubicin, measured here: viability with 2 uM doxorubicin, stronger effect = lower value
[17] = H69AR cells, compound alone cytotoxicity

Sequence of Receptor tyrosine-protein kinase erbB-2 (Homo sapiens) (P04626 whole entry, looked up): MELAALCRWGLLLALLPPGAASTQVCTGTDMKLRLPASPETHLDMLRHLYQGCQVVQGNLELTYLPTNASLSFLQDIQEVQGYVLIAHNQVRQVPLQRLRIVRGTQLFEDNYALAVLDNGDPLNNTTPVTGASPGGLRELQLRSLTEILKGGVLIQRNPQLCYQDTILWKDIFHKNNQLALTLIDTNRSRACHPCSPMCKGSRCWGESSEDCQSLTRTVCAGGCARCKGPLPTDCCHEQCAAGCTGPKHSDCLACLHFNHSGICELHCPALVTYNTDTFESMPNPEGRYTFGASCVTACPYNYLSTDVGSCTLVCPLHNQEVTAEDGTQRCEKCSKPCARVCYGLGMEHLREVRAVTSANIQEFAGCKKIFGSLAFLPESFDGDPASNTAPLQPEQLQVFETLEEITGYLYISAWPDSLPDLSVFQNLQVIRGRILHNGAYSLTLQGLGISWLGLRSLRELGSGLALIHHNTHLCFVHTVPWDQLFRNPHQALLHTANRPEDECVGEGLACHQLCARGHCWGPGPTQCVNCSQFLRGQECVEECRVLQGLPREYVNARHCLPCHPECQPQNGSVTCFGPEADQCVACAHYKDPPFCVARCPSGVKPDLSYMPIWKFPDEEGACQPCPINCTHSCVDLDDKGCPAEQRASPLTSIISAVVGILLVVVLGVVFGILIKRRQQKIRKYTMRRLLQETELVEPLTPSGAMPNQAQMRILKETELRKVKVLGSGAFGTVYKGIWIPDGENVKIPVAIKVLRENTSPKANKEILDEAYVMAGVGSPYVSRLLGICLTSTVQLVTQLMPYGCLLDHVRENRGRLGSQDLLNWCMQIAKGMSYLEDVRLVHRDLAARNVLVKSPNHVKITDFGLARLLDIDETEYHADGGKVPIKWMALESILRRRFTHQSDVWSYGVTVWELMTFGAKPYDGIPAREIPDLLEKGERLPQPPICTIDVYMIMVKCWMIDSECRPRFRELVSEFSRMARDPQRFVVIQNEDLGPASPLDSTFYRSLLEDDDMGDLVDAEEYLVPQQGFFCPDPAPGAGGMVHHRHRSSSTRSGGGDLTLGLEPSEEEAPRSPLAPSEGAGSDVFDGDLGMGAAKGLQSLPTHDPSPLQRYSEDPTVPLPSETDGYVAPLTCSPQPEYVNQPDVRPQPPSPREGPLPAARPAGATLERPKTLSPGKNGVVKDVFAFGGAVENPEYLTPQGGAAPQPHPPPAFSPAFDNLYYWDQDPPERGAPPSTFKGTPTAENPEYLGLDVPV

SMILES | viability [1] | viability [2] | viability [3] | differential viability (reversal) ([4]; H69AR cells + 2 uM doxorubicin) | viability [4, 16] [%] | viability [4, 17] [%] | inhibition [5] | inhibition [6] | growth inhibition [7] | growth inhibition [8] | viability increase [9] | viability [10] | viability [11] | inhibition [12] | RAM network inhibition [13] | viability [14] [%] | Her2 level [15]
Cc1cc(=O)oc2cc(OCC#N)ccc12 | 112% (inactive) | 92.1% (inactive) | 99.4% (inactive) | 6.12% (inactive) | 93.3 | 99.4 | -5.07% (inactive) | 1.33% (inactive) | -4.47% (inactive) | -4.6% (inactive) | 1.11% (inactive) | 106% (inactive) | 96.1% (inactive) | 0.155% (inactive) | 3.55% (inactive) |  | 
COc1cccc(-c2nc(CS(=O)(=O)CC(=O)Nc3cc(C)ccc3C)c(C)o2)c1 | 76% (inactive) | 70.7% (inactive) |  | 15.3% (inactive) | 50.8 | 66.1 | -1.73% (inactive) | -4.1% (inactive) | -3.37% (inactive) | -3.22% (inactive) | -1.75% (inactive) | 98.4% (inactive) | 91.4% (inactive) | 3.55% (inactive) | 0.99% (inactive) | 76 | 86.5% (inactive)
CC1=C(C(=O)OC2CCCCCC2)C(c2ccc(C)o2)C2=C(CCCC2=O)N1 (stereo unspecified) | 124% (inactive) | 102% (inactive) | 97.2% (inactive) | -3.5% (inactive) | 101 | 97.2 | -1.49% (inactive) | 2.38% (inactive) | -11.2% (inactive) | -22.5% (inactive) | -2% (inactive) | 70.8% (inactive) | 78.8% (inactive) | 1.77% (inactive) | 1.63% (inactive) |  | 
Cc1ccc(C)c(N2CCN(CCCNC(=O)Cn3cc4c(n3)CCC(C)C4)CC2)c1 (stereo unspecified) | 90.5% (inactive) |  | 26.6% (active) | -20.3% (inactive) | 46.9 | 26.6 | -1.54% (inactive) | -2.83% (inactive) | 6.12% (inactive) | 10.4% (inactive) | -6.04% (inactive) | 1.61% (active) | 2.81% (active) | 1.44% (inactive) | 0.11% (inactive) | 90.5 | 78% (inactive)
O=C(CN1CCN(Cc2ccccc2)CC1)NCC1COc2ccccc2O1 (stereo unspecified) | 108% (inactive) | 110% (inactive) | 93.2% (inactive) | 6.56% (inactive) | 86.6 | 93.2 | -2.53% (inactive) | -4.73% (inactive) | -1.31% (inactive) | -5.58% (inactive) | -1.29% (inactive) | 93.6% (inactive) | 96.9% (inactive) | -0.145% (inactive) | 2.61% (inactive) |  | 
Cc1ccccc1Cn1nc(C)c(NC(=O)c2noc3c2CCc2ccccc2-3)c1C | 126% (inactive) |  | 98.4% (inactive) | 14% (inactive) | 84.4 | 98.4 | 5.77% (inactive) | -2.17% (inactive) | -6.68% (inactive) | 1.82% (inactive) | 10.6% (active) | 79.5% (inactive) | 85.2% (inactive) | 1.23% (inactive) | 6.54% (inactive) | 126 | 61% (inactive)
Cc1cc(/C=N/n2cnnc2)c(C)n1-c1cccc(Cl)c1 | 84% (inactive) |  | 86.4% (inactive) | 20.5% (inactive) | 65.9 | 86.4 | -5.26% (inactive) | 3.83% (inactive) | -2% (inactive) | 22.7% (inactive) | -3.15% (inactive) | 83.7% (inactive) | 73.2% (inactive) | 2.75% (inactive) | 2.81% (inactive) | 84 | 92% (inactive)
COc1cc(C(=O)NCCc2ccc3c(c2)OCCO3)ccc1OCC(=O)N1CCOCC1 | 100% (inactive) | 112% (inactive) | 93.3% (inactive) | 1.3% (inactive) | 92 | 93.3 | -5.95% (inactive) | -6.55% (inactive) | -14.7% (inactive) | -16% (inactive) | -2.17% (inactive) | 97.6% (inactive) | 96.3% (inactive) | 1.68% (inactive) | 1.5% (inactive) |  | 
Cc1cc(C)c2c(=O)n(CC(=O)NCCCN3CCN(c4ccccc4F)CC3)sc2n1 | 107% (inactive) |  | 3.21% (active) | 2.02% (inactive) | 1.19 | 3.21 | -4.8% (inactive) | 10% (inactive) | 16.2% (inactive) | 7.71% (inactive) | -7.84% (inactive) | 3.95% (active) | 1.7% (active) | 1.52% (inactive) | 5% (inactive) | 107 | 70.5% (inactive)
COc1ccc(Nc2ncnc3c2cnn3-c2ccccc2)cc1OC | 82.5% (inactive) | 59.4% (inactive) |  | -31% (inactive) | 73.7 | 42.7 | 0.27% (inactive) | -9.33% (inactive) | -4.18% (inactive) | -24.4% (inactive) | -0.97% (inactive) | 107% (inactive) | 97.7% (inactive) | 0.635% (inactive) | 5.61% (inactive) | 82.5 | 91% (inactive)
O=C(Nc1ccc2c(c1)OCCO2)C1CCN(C(=O)c2ccc(F)cc2)CC1 | 90% (inactive) | 94.9% (inactive) | 92.5% (inactive) | 5.68% (inactive) | 86.8 | 92.5 | -4.53% (inactive) | -4.55% (inactive) | -9.55% (inactive) | -4.03% (inactive) | -3.11% (inactive) | 92.3% (inactive) | 93% (inactive) | 0.685% (inactive) | 6.28% (inactive) |  | 
Cc1cc(C)nc(SCc2ccc3nonc3c2)n1 | 99% (inactive) | 89.9% (inactive) | 89.2% (inactive) | 15.7% (inactive) | 73.5 | 89.2 | -6.53% (inactive) | -0.18% (inactive) | -9.08% (inactive) | -6.27% (inactive) | -0.41% (inactive) | 96.3% (inactive) | 98% (inactive) | 0.535% (inactive) | 3.64% (inactive) |  | 
C(=N\n1cnnc1)/c1cccc(OCCOc2ccccc2)c1 | 76% (inactive) | 96.2% (inactive) | 94.6% (inactive) | 4.15% (inactive) | 90.5 | 94.6 | -4.53% (inactive) | 2% (inactive) | -7.18% (inactive) | 13.9% (inactive) | 0.62% (inactive) | 89% (inactive) | 94.9% (inactive) | 1.81% (inactive) | 0.17% (inactive) |  | 
COC(=O)c1ccc(NC(=O)C2C3CCC(C3)C2C(=O)O)cc1 (stereo unspecified) | 96% (inactive) | 113% (inactive) | 90.4% (inactive) | 0.415% (inactive) | 90 | 90.4 | 2.13% (inactive) | 6.55% (inactive) | 10.2% (inactive) | 1.67% (inactive) | -2.31% (inactive) | 93.7% (inactive) | 93.6% (inactive) | 1.04% (inactive) | 1.43% (inactive) |  | 
Cc1nonc1NC(=O)c1ccccc1Br | 101% (inactive) | 95.8% (inactive) | 91.8% (inactive) | 4.93% (inactive) | 86.8 | 91.8 | -3.6% (inactive) | -1.64% (inactive) | -16.1% (inactive) | -8.82% (inactive) | 0.21% (inactive) | 93.7% (inactive) | 101% (inactive) | 2.3% (inactive) | -0.15% (inactive) |  | 
C#CCOC(=O)C1C2C=CC(C2)C1C(=O)O (stereo unspecified) | 86% (inactive) | 109% (inactive) | 93.6% (inactive) | 11.9% (inactive) | 81.7 | 93.6 | -6.27% (inactive) | 1.45% (inactive) | 2.87% (inactive) | -1.21% (inactive) | 0.51% (inactive) | 103% (inactive) | 96.8% (inactive) | -0.215% (inactive) | 2.5% (inactive) |  | 
O=C(C1CC1)N1CCc2cc(Br)cc(S(=O)(=O)N3CCOCC3)c21 | 98% (inactive) | 88.5% (inactive) | 90.6% (inactive) | 10.4% (inactive) | 80.1 | 90.6 | -7.95% (inactive) | 1.11% (inactive) | -11.8% (inactive) | -12.8% (inactive) | -5.31% (inactive) | 91.9% (inactive) | 83.2% (inactive) | 1.35% (inactive) | 2.33% (inactive) |  | 
CC(=O)NCCc1ccc(S(=O)(=O)NCc2ccc3c(c2)OCO3)cc1 | 91% (inactive) | 91.9% (inactive) | 103% (inactive) | 12% (inactive) | 91.3 | 103 | -8.27% (inactive) | -6.18% (inactive) | -15.2% (inactive) | -5.52% (inactive) | 0.44% (inactive) | 96.1% (inactive) | 97.1% (inactive) | 1.12% (inactive) | 1.84% (inactive) |  | 
CCOC(=O)C1=C(CS(=O)(=O)c2ccc(F)c(C)c2)NC(=O)NC1c1ccc(O)c(O)c1 (stereo unspecified) | 112% (inactive) | 85.2% (inactive) | 92.6% (inactive) | 9.16% (inactive) | 83.4 | 92.6 | -4.13% (inactive) | -7.54% (inactive) | 0.775% (inactive) | -9.4% (inactive) | -1.64% (inactive) | 99.1% (inactive) | 94.8% (inactive) | -0.51% (inactive) | 1.66% (inactive) |  | 
CC1CCN(c2c(NCc3ccc(C(=O)N4c5ccccc5CC4C)cc3)c(=O)c2=O)CC1 (stereo unspecified) | 95% (inactive) | 70.5% (inactive) | 37.2% (active) | -11.5% (inactive) | 48.7 | 37.2 | -0.13% (inactive) | 2.33% (inactive) | -17.3% (inactive) | -17.2% (inactive) | -7.24% (inactive) | 72.1% (inactive) | 66.8% (inactive) | 2.15% (inactive) | 2.31% (inactive) |  | 
Cc1ccc(N2C(=O)c3oc4ccccc4c(=O)c3C2c2cccc(O)c2)nc1 (stereo unspecified) | 102% (inactive) | 59.1% (inactive) | 91.8% (inactive) | -11.7% (inactive) | 103 | 91.8 | 0.9% (inactive) | 2.17% (inactive) | -6.7% (inactive) | -3.53% (inactive) | 1.12% (inactive) | 73.1% (inactive) | 71.7% (inactive) | 3.22% (inactive) | 7.27% (inactive) |  | 
